Measurements reported in PubChem BioAssay (NCATS).
Results filed as inconclusive are left out. Unless noted, calls come from the whole dose curve; as a rule, active = well fitted curve in either direction with a large enough effect (not every such curve was filed as active); inconclusive = small, poorly fitted or top-dose-only effect, or another doubt; inactive = flat fitted curve, though single readings scatter.

Columns and labels:
[1] = AP1 Signaling Pathway (AID 357); details: ME-180 AP-1-bla reporter, EGF-induced, beta-lactamase ratio, 5 h; at 17.2 µM (top of the series) unless noted;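 note: ME-180 reporter cells stimulated with EGF at its EC50 level; % is set by controls: 0 for no effect and ±100 for the full control effect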
Method in brief: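 Read-out was the 460nm/530nm emission ratio (excitation 405nm) after CCF4 loading for 2.5 hours at room temperature. Cells carried an AP-1-driven beta-lactamase reporter, were stimulated with EC50 EGF plus compound for 5 hours, and AC50 values came from titrations.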

[2] = Stat Signaling Pathway (AID 446); details: ME-180 (cervical carcinoma) SIE beta-lactamase reporter, IL-6 stimulated, 5 h; at 17.2 µM (top of the series) unless noted;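 note: ME-180 cervical cancer cells given 40 pM IL-6 alongside compound; SIE-controlled beta-lactamase reporter measured as 460/530 nm FRET emission ratio; % is set by controls: 0 for no effect and ±100 for the full control effect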
Method in brief: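 Overnight-plated ME-180 cells bearing a STAT Inducible Element beta-lactamase reporter; 5 h co-exposure to compound and 40 pM IL-6; values normalized to 300 pM IL-6 and 125 nM JAK inhibitor controls.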

[3] = target: Glucocorticoid receptor (Homo sapiens) (UniProt P04150); assay: GR-GFP Redistribution (AID 450;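 active = compounds whose dose series gives a full or clear partial fitted curve of increased nuclear translocation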; note: potency is the fitted concentration of half-maximal effect)
Sequence of Glucocorticoid receptor (Homo sapiens) (P04150 whole entry, looked up): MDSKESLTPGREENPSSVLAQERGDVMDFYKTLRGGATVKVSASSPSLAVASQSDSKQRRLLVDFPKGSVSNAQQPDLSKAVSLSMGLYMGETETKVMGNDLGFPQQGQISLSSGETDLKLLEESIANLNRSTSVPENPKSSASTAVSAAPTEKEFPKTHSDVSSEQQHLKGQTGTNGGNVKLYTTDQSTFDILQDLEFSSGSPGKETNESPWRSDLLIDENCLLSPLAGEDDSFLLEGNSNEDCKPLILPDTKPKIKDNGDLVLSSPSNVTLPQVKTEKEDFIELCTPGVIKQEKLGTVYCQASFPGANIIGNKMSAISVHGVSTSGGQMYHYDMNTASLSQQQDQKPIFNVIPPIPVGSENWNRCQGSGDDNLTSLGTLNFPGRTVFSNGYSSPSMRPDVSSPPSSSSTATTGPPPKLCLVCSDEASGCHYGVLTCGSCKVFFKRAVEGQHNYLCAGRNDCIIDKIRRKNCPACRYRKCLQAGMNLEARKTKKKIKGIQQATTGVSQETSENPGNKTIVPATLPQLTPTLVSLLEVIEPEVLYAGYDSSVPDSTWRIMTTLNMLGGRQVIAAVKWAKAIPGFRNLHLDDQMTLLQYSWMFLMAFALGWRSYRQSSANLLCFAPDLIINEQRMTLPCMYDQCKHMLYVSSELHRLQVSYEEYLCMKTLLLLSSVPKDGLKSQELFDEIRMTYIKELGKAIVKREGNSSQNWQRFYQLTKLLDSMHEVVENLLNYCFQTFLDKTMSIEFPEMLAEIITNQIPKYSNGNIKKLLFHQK

CCOc1ccc(N2C(=O)CC(N)C2=O)cc1 (configuration not stated)
inactive: activity change, negative = inhibition [1] -19.2% | activity, negative = inhibition [2] -5.4% | Potency [3] > 20.6 µM

CCO/C(C)=N/n1c2nc3ccccc3nc2c2c(=O)n(Cc3ccccc3Cl)c(C)nc21
inactive: activity change, negative = inhibition [1] -30% | activity, negative = inhibition [2] -8.13% | Potency [3] > 20.6 µM

COC(=O)c1sc2nc(N3CCCCC3)c3c(c2c1N)CC(C)(C)N(C)C3
inactive: activity change, negative = inhibition [1] 21% | activity, negative = inhibition [2] 9.93% | Potency [3] > 20.6 µM

CN=C(c1ccco1)n1c(=S)nc(-c2ccco2)n(C)c1=S
inactive: activity change, negative = inhibition [1] 10.9% | activity, negative = inhibition [2] 15.6% | Potency [3] > 20.6 µM

CCCCCCn1c(SCCN2CCOCC2)nc2c1c(=O)[nH]c(=O)n2C
inactive: activity change, negative = inhibition [1] -17.8% | activity, negative = inhibition [2] -0.329% | Potency [3] > 20.6 µM

Cc1c(C)c2cc(Cl)c(O)c(CN3CCCCC3)c2oc1=O
inactive: activity change, negative = inhibition [1] 17.2% | activity, negative = inhibition [2] 2.68% | Potency [3] > 20.6 µM

O=C(O)CCCCCCC1C(=O)NC(=O)N1CCC(O)C1CCCCC1 (configuration not stated)
inactive: activity change, negative = inhibition [1] -4.54% | activity, negative = inhibition [2] 14.6% | Potency [3] > 20.6 µM

CC(C)c1nc2sc3c(c2c(=O)o1)CCCC3
inactive: activity change, negative = inhibition [1] -7.93% | activity, negative = inhibition [2] 2.63% | Potency [3] > 20.6 µM

Cc1cc(C)n(CC2CC(=O)N(c3ccc(F)c(Cl)c3)C2=O)n1 (configuration not stated)
inactive: activity change, negative = inhibition [1] -5.28% | activity, negative = inhibition [2] -2.55% | Potency [3] > 20.6 µM
